# Source: PubChem BioAssay
# The source made the active and inactive calls.
# Key:
# [1] = test system: Plasmodium falciparum Sir2 (PF13_0152, Sir2A); assay: pfSir2 binders on small-molecule microarrays, primary screen, biochemical, small-molecule microarray, 635 nm fluorescence (AID 1098); conditions: small-molecule microarray binding, fluorescence 635 nm; higher = more signal;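 also: score merges spot fluorescence intensity with its signal-to-noise ratio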
# [2] = small-molecule microarray binders of probe aDKK1, primary screen, biochemical, biotinylated probe, 635/667 nm fluorescence (AID 1099); conditions: higher = more signal;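 also: score merges 667nm spot fluorescence with signal to noise across triplicate slides; reference of the scale not given here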
# [3] = small-molecule microarray binders of probe aCHRDL2, primary screen, biochemical, biotinylated probe, 635/667 nm fluorescence (AID 1100); conditions: higher = more signal
# [4] = splicing luciferase reporter signal modulators, primary screen, spliceosome inhibition project, cell-based, HEK293, splice +/- reporter (AID 1101); conditions: luminescence, 24 h, higher = more signal, called active from +8 up or from −8 down;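 also: HEK293 cells carrying a splicing-competent luciferase reporter gene; test concentration not given here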
# [5] = molecular target: Fibroblast growth factor 10 (Homo sapiens) (UniProt O15520); assay: FGF10 binders on small-molecule microarrays, primary screen, biochemical, small-molecule microarray, 635 nm fluorescence (AID 1102); conditions: FGF10 binding, fluorescence 635 nm, higher = more signal
# Sequence of Fibroblast growth factor 10 (Homo sapiens) (O15520 whole entry, looked up): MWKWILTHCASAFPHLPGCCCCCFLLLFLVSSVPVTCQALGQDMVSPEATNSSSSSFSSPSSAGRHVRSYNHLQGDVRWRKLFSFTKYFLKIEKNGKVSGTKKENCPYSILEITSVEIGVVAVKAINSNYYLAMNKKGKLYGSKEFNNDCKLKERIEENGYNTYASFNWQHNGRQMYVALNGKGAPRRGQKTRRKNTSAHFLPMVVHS
# [6] = test system: glycogen synthase kinase-3 (GSK3A per assay name; protocol says GSK3B); assay: GSK3 binders on small-molecule microarrays, primary screen, biochemical, small-molecule microarray, 635 nm fluorescence, GSK3A (AID 1103); conditions: small-molecule microarray binding, fluorescence 635 nm; higher = more signal; also: the record names both GSK3A and GSK3B
# [7] = molecular target: Epidermal growth factor receptor (Homo sapiens) (UniProt P00533); assay: EGFR binders on small-molecule microarrays, primary screen, biochemical, small-molecule microarray, 635 nm fluorescence (AID 1104); conditions: EGFR binding, higher = more signal;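 also: score merges 667 nm emission intensity with spot signal to noise over triplicate slides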
# Sequence of Epidermal growth factor receptor (Homo sapiens) (P00533 whole entry, looked up): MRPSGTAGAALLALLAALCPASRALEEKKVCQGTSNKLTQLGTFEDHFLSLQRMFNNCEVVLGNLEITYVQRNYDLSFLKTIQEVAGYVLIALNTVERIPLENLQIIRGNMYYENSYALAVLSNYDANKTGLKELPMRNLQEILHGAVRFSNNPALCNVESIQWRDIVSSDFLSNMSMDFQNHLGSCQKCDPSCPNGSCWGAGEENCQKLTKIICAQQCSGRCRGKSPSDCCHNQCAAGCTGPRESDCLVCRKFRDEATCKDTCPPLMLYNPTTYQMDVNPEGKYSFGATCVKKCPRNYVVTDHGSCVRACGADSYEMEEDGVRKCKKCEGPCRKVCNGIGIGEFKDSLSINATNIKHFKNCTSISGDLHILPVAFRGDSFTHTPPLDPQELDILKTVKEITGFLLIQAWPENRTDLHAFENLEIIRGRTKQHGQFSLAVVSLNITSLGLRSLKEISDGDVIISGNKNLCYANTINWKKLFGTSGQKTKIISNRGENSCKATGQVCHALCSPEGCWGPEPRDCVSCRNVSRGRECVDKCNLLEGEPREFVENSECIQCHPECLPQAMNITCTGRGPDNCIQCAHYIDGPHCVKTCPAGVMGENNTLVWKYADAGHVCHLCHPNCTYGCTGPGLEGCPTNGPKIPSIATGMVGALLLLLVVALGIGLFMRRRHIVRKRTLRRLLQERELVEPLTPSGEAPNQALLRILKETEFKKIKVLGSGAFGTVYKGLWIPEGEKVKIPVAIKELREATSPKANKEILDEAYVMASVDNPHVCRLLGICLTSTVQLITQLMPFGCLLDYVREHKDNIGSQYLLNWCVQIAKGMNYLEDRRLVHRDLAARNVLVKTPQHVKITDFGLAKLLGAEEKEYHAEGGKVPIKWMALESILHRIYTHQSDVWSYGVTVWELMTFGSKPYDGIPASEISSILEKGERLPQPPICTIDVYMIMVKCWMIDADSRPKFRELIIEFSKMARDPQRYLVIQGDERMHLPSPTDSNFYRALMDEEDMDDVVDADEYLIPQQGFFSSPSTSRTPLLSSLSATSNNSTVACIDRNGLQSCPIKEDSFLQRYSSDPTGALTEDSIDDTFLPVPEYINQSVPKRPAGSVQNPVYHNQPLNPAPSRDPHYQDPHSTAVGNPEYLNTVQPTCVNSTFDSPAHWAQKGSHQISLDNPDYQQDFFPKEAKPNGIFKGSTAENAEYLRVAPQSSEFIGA
# [8] = molecular target: Follistatin-related protein 3 (Homo sapiens) (UniProt O95633); assay: FSTL3 binders on small-molecule microarrays, primary screen, biochemical, small-molecule microarray, 635 nm fluorescence (AID 1105); conditions: FSTL3 binding, higher = more signal;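 also: score merges emission near 667 nm and signal to noise per printed spot across three slides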
# Sequence of Follistatin-related protein 3 (Homo sapiens) (O95633 whole entry, looked up): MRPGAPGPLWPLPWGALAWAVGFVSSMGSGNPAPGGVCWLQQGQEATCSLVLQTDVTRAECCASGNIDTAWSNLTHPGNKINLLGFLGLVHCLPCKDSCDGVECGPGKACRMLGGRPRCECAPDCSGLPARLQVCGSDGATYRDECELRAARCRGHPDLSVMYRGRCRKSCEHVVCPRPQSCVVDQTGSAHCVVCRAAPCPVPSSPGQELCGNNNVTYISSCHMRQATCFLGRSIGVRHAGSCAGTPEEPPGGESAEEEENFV
# [9] = molecular target: Dickkopf-related protein 1 (Homo sapiens) (UniProt O94907); assay: DKK1 binders on small-molecule microarrays, primary screen, biochemical, small-molecule microarray, 635 nm fluorescence scan (AID 1106); conditions: DKK1 binding, higher = more signal;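 also: score merges emission near 667 nm with signal to noise over three replicate slides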
# Sequence of Dickkopf-related protein 1 (Homo sapiens) (O94907 whole entry, looked up): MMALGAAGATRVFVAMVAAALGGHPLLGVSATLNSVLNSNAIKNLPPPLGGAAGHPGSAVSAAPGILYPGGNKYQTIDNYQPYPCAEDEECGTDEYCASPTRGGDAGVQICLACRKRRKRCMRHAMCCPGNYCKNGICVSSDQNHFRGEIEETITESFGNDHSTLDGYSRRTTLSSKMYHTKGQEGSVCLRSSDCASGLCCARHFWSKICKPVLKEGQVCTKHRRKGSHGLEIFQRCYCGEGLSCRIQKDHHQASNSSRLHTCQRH
# [10] = test system: Inhibin beta A chain (activin A); assay: INHBA (activin A) binders on microarrays, primary screen, biochemical, small-molecule microarray, 635 nm fluorescence scan (AID 1107); conditions: small-molecule microarray binding, higher = more signal;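 also: mouse activin A protein probed at 4.33 µg/mL on printed slides; score merges bound-protein fluorescence near 667 nm with spot signal-to-noise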
Compound,composite z-score [1],composite z-score [2],composite z-score [3],z-score [4],composite z-score [5],composite z-score [6],composite z-score [7],composite z-score [8],composite z-score [9],composite z-score [10]
COC(=O)[C@H](Cc1ccccc1)N1CC2=C[C@@H](C3CC3)n3c(=O)n(C)c(=O)n3[C@H]2[C@@H]1[C@@H](O)Cc1ccccc1,0.711,-0.412,-0.5,-0.515 (inactive),0.617,0.658,0.217,0.868,0.312,0.289
O=C1O[C@@H](c2ccccc2)[C@@H](c2ccccc2)N2[C@@H](c3ccccc3OCCO)[C@]3(C(=O)Nc4ccccc43)[C@@H](C(=O)Nc3nc4ccccc4s3)[C@H]12,1.02,1.05,0.0859,-1.86 (inactive),1.23,1.02,0.383,0.799,0.287,0.33
NC(=O)[C@@H]1[C@H]2C(=O)O[C@H](c3ccccc3)[C@H](c3ccccc3)N2[C@H](c2ccc(O)cc2)[C@@]12C(=O)Nc1ccccc12,0.0555,-0.109,0.798,-0.936 (inactive),-0.433,-1.04,-0.49,-1.06,-1.91,-0.638
C=C(CCCC)/C(=C/C[C@@H](OC(=O)c1ccncc1)c1ccc(OCCO)cc1)c1cc(C(=O)OC)ccc1OC,0.0247,0.0101,-0.287,0.489 (inactive),0.876,0.605,-0.0331,0.937,0.135,0.218
CC(C)N1C(=O)c2ccccc2[C@](C)(C(=O)NCCN2CCOCC2)[C@@H]1c1ccc(CO)cc1,0.24,-0.0879,0.987,0.0672 (inactive),-0.499,-0.608,-1.13,-0.115,-0.75,0.503
[N-]=[N+]=NCc1ccccc1[C@@H]1OC(c2ccc(OCCCO)cc2)=N[C@]1(Cc1ccccc1)C(N)=O,1.01,0.758,0.864,-1.16 (inactive),1.42,1.3,-0.592,0.881,-0.117,0.857
C=C(C)[C@@H]1CC=C(C(O)C2C=CC3C(=O)N(c4ccccc4)C(=O)C3N2Nc2ccccc2)CC1 (stereo not given in full),0.972,1.06,0.906,0.0541 (inactive),0.852,1.32,-0.747,1.15,0.364,0.622
COC(=O)[C@H](Cc1ccccc1)N[C@@H](/C=C/C1CC1)[C@H](O)Cc1ccccc1,1.02,-0.157,0.442,0.488 (inactive),-0.865,-0.637,-0.463,-0.862,-0.429,0.437
CC(C)C(=C=CC[C@H](O)c1ccc(OCCO)cc1)CCO,1.42,0.0229,0.0152,0.0477 (inactive),0.835,0.145,0.0098,0.842,0.296,0.943
C=CCNC(=O)[C@@H]1[C@H]2C(=O)O[C@H](c3ccccc3)[C@H](c3ccccc3)N2[C@H](c2ccc(O)cc2)[C@@]12C(=O)N(C(=O)OCCOC)c1ccc(C#CCNC(N)=O)cc12,0.88,0.148,0.658,-0.273 (inactive),0.969,1.06,0.119,1.08,0.417,1.02
COc1ccc(/C=C/C=O)cc1,-0.166,-0.201,-0.32,-0.903 (inactive),0.188,0.0929,-0.0607,0.679,0.406,0.664
C=CC[C@@]1(C(=O)NCCN2CCOCC2)N=C(c2ccc(OCCCO)cc2)O[C@@H]1c1ccccc1N=[N+]=[N-],0.241,1.09,1.03,-0.656 (inactive),0.0038,-0.142,0.539,0.255,-0.0358,1.72
O=C1c2ccccc2[C@](Cc2ccccc2I)(C(=O)NCCN2CCOCC2)[C@H](c2ccc(CO)cc2)N1C1CCCCC1,0.979,1.04,0.77,0.821 (inactive),0.82,1.3,0.499,1.24,0.941,0.821
CC(C)C(CO)N1C(=O)[C@@H]2C3C(=O)OCCC/C=C\[C@H]3OC23C=CCN(CCN2CCOCC2)C(=O)[C@@H]13 (stereo not given in full),-0.768,-0.355,-0.45,0.963 (inactive),0.0971,0.0585,-0.203,0.0915,0.284,0.88
C=CCOC(=O)[C@@H]1[C@H]2C(=O)O[C@H](c3ccccc3)[C@H](c3ccccc3)N2[C@H](c2ccc(OCCOC(=O)[C@@H]3C[C@@H]4C(=O)NCC(=O)N4[C@@H]3c3ccc(O)cc3)cc2)[C@@]12C(=O)Nc1ccc(I)cc12,0.924,-0.485,-0.201,-0.603 (inactive),0.912,1.29,0.715,1.22,0.82,0.0932
C=C(/C(=C/C[C@H](OC(C)=O)c1ccccc1OCCO)c1cnc2ccccc2c1)C(C)C,1.55,0.955,-0.269,0.0118 (inactive),0.53,0.311,-0.306,1.04,0.304,1.87

Compound,composite z-score [1],composite z-score [2],composite z-score [3],z-score [4],composite z-score [5],composite z-score [6],composite z-score [7],composite z-score [8],composite z-score [9],composite z-score [10]
COCCOC(=O)N1C(=O)[C@@]2(c3cc(C#CC4(O)CCCCCC4)ccc31)[C@H](c1ccccc1OCCO)N1[C@H](c3ccccc3)[C@H](c3ccccc3)OC(=O)[C@H]1[C@@H]2C(=O)N1CCN(c2ncccn2)CC1,0.892,0.0468,-0.0635,0.514 (inactive),1.12,1.03,0.484,1.18,0.991,0.244
C[N+](C)(C)CCCC[C@@H]1NC(=O)[C@H]2C[C@@H](C(=O)NCCCCCCNC(=O)CS)[C@@H](c3cccc(OCCO)c3)N2C1=O,0.726,-0.0575,0.861,-0.213 (inactive),-0.85,-0.805,-1.06,-0.994,-0.602,-0.57
O=C1C[C@@](C(=O)NC2CC2)(c2ccc([N+](=O)[O-])cc2)[C@@H](c2ccc(CO)cc2I)N1C1CCCCC1,1.02,0.666,-0.0524,-0.497 (inactive),1.19,0.931,0.414,1.25,0.486,0.245
C=CCN1C(=O)[C@@]2(CC=C)N=C(c3ccc(OCCCO)cc3)O[C@H]2c2ccccc21,1.66,0.801,1.08,-1.63 (inactive),1.45,1.32,0.734,1.41,1.14,1.2
CC(C)C[C@@H]1NC(=O)[C@@H]2C[C@H](C(=O)O)[C@H](c3cccc(OCCO)c3)N2C1=O,0.881,-0.212,0.598,-0.358 (inactive),-0.246,0.12,-0.242,0.152,-0.176,-0.513
CCOC(=O)C[C@H]1[C@H](OC(=O)c2ccc(C(=O)c3ccccc3)cc2)[C@@H](NC(=O)c2ccc3ccccc3c2)c2cc(OCCCO)ccc2N1C(=O)Cc1ccc(OC)cc1,1.14,0.282,0.503,-0.175 (inactive),0.545,0.158,-0.16,0.303,-0.213,0.856
C=CCOC(=O)[C@H]1[C@@H]2C(=O)O[C@@H](c3ccccc3)[C@@H](c3ccccc3)N2[C@@H](c2ccc(OCCOC(=O)[C@H]3C[C@H]4C(=O)N[C@@H](CCCCN(C)C)C(=O)N4[C@H]3c3ccc(O)cc3)cc2)[C@]12C(=O)Nc1ccc(I)cc12,1.72,0.193,0.289,0.426 (inactive),1.31,1.32,0.741,1.41,0.849,1.29
NC(=O)N1C(=O)C2C(C1=O)C1C=C(c3ccc(CO)cc3)C2C(c2cccs2)N1Cc1cccc(OC(F)(F)F)c1 (stereo not given),-0.148,0.799,1.02,-1.99 (inactive),0.302,-0.343,-0.813,0.122,0.245,1.49
COCCOC(=O)N1C(=O)[C@@]2(c3cc(C#CCCO)ccc31)[C@H](C(N)=O)[C@H]1C(=O)O[C@H](c3ccccc3)[C@H](c3ccccc3)N1[C@@H]2c1ccc(O)cc1,1.22,-0.163,0.489,0.477 (inactive),0.344,-0.124,-0.376,-0.131,0.0665,0.275
O=C1OCCC/C=C\[C@H]2OC34C=CCN(Cc5ccccc5)C(=O)[C@H]3N(CCCO)C(=O)[C@@H]4C12 (stereo not given in full),1.26,-0.0379,0.794,0.422 (inactive),-0.967,-0.972,-1.55,-1.57,-1.66,-0.583
NCCCCCCNC(=O)[C@@H]1C[C@@H]2C(=O)NCC(=O)N2[C@@H]1c1ccc(O)cc1,1.45,-0.0828,-0.0743,-0.481 (inactive),1.05,1.3,0.574,1.3,1.6,0.802
CCCC[C@@H]1C[C@H]1[C@@H](NC(=O)c1ccccc1)c1ccc(C(=O)OC)cc1,0.798,0.393,1.18,-2.47 (inactive),-0.358,-0.534,-1.38,-0.668,-1.57,1.19
COc1ccc(C(=O)Nc2ccc(CN3C(=O)[C@]4(O[C@H](CCO)[C@@H]([Si](C)(C)c5ccc(OC)cc5)[C@@H]4C)c4ccccc43)cc2)cc1,1.21,-0.122,0.326,-3.38 (inactive),0.708,0.762,0.231,1.02,0.241,1.3
O=C1C[C@@](C(=O)NCCN2CCOCC2)(c2ccc([N+](=O)[O-])cc2)[C@@H](c2ccc(CO)cc2)N1CC12CC3CC(CC(C3)C1)C2,0.866,0.104,0.638,2.36 (inactive),1.22,1.32,0.86,1.3,0.912,0.403
COC(=O)C(CC#Cc1ccc2c(c1)[C@]1(C(=O)N2)[C@H](C(=O)Nc2nc3ccccc3s2)[C@H]2C(=O)O[C@H](c3ccccc3)[C@H](c3ccccc3)N2[C@@H]1c1ccc(O)cc1)C(=O)OC,1.18,0.381,0.454,-0.204 (inactive),1.28,1.29,0.642,1.4,0.829,0.381
CC(C)C[C@@H]1NC(=O)[C@H](C(C)C)NC(=O)[C@@]23C(=O)N[C@@H](Cc4ccccc4)C2[C@H](C)[C@@]2(C)O[C@H]2C3/C=C/CC/C=C/CNC1=O (stereo not given in full),0.26,-0.189,-0.263,-0.76 (inactive),1.16,0.94,0.467,1.37,0.384,1.35
